Sampled rows, rich in hits. Any-hit rate of the full collection: about 21%.
Cycloheximide cs = affects cycloheximide protein synthesis inhibition readout, counter-screen; cell reporter, cycloheximide protein synthesis inhibition counterscreen; max response, %; 12% of 300,000 active; in the data active means max response mostly above about 13%, no sharp cut-off; inactive means mostly below about 14%; further: read at 38.3 µM for the half of the compounds with a filed dose; 0% is about no effect
Pf growth 96h = P. falciparum growth inhibition at 96 hours | P. falciparum luciferase reporter growth, 96 h | Potency, µM (top dose mostly 28.7 µM), for inactives: at the highest dose activity change, negative = inhibition, actives largely listed as inhibitors | 6.9% of 320,000 active | AID 504834; further: potency means the concentration at half of the fitted maximal effect; on the % scale 0 is the no-effect control and ±100 the full control effect
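Infected RBCs, 2% Hct / 0.05% parasitemia final; luciferase-reporter P. falciparum; cpd 96 h, 37 C, 5% CO2; luciferase detection reagent; luminescence.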
Pf growth 48h = P. falciparum growth inhibition at 48 hours (one generation); P. falciparum luciferase growth in erythrocytes, 48 h; Potency, µM (doses to about 28.7 µM), inactives show at the highest dose activity change, negative = inhibition, usual class: inhibitors; 5.9% of 310,000 active; further: potency means the concentration at half of the fitted maximal effect; on the % scale 0 is the no-effect control and ±100 the full control effect
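Luminescence readout; reporter = integrated firefly luciferase in P. falciparum. RBC culture at 2% hematocrit, 0.1% parasitemia final, 37 C/5% CO2; decreased signal taken as growth inhibition.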
HCMV inh = human cytomegalovirus inhibition; HFF cells, HCMV-luciferase reporter, 72 h; active compounds read low; activity change, negative = inhibition, % at 57.5 µM; 4.5% of 410,000 active; AID 1259415; in the data active means activity change below about -60%; inconclusive means no clear call, values can overlap the other calls; inactive means above about -39%; further: on the % scale 0 is the no-effect control and ±100 the full control effect
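Cell-based, HFFs, 1000 cells/well, 16 h 37C; cpds in DMSO + HCMV-luc, MOI 1 PFU/cell; 72 h 37C; OneGlo luminescence after 5 min RT; norm. to buffer vs Salinomycin 10uM.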
Shiga toxin inh = inhibitors of Shiga toxin in Vero cells; Vero cells, Shiga toxin protein synthesis inhibition reporter; inhibition, % at 38.7 µM; 9.2% of 290,000 active; AID 2315; in the data active means inhibition mostly above about 28%, no sharp cut-off; inactive means mostly below about 43%; further: 0% is about no effect
HCV inhibitor = blocks hepatitis C virus. Huh7.5.1 HCVcc-Cre infection, luciferase reporter, 44 h. Potency, µM (top dose mostly 41.8 µM), for inactives: at the highest dose activity change, negative = inhibition, hits mostly inhibitors. 3.4% of 340,000 active. AID 651820; further: potency means the concentration at half of the fitted maximal effect; on the % scale 0 is the no-effect control and ±100 the full control effect
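Luciferase read-out (15 sec integration) after a 15 min room-temperature substrate step quantifies HCVcc-Cre infection. Cells, 1,000 per well, had compound added 4 h post-plating, then virus at ~0.5 moi, and were cultured 44 h.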
Starred values were filed as active, the others as inactive; i = inactive; ? = inconclusive; · = not tested or not shown; [ ] = remark or other dose. Unless noted, the call rests on the fitted dose curve; in most records, active means well fitted inhibition curve with a large enough effect; inconclusive means small, poorly fitted or top-dose-only effect, or another doubt; inactive means no such curve, though single readings can be large or run the other way.

SMILES	Cycloheximide cs	Pf growth 96h	Pf growth 48h	HCMV inh	Shiga toxin inh	HCV inhibitor
Cc1ccc(S(=O)c2ccc(C)cc2)cc1	-2	-12%	12%	-14	23	-1%
O=C1CCC/C(=N/NC(=O)c2sc3ccccc3c2Cl)C1	18*	0%	32%	122	22	-4%
O=C(NCc1ccccc1Cl)c1cccc(OC2CCN(C(=O)C3CC3)CC2)c1	5	8.3µM*	0%	-34	23	?
COc1ccccc1CCC(=O)Nc1nccs1	14*	1%	·	-26	32	?
Cc1ccc(C(=O)NC(=S)NCC2CCCO2)cc1 (configuration not stated)	65*	?	101%	98	102	-20%
O=C(Nc1ccc(F)cc1F)c1cc(-c2ccc(Cl)cc2)on1	·	·	·	0	·	·
CC(C(=O)Nc1ccc2c(c1)OCO2)c1ccc([N+](=O)[O-])cc1 (configuration not stated)	1	?	2.3µM*	?	3	13%
COc1ccc(CC(=O)NNC(=O)c2c(-c3ccccc3Cl)noc2C)cc1OC	-2	0%	-19%	-2	-1	12%
Cc1cc(C)c(CN2C(=O)c3ccccc3S(=O)(=O)c3ccc(C(=O)OCC4CCCO4)cc32)c(C)c1 (configuration not stated)	·	·	·	-1	·	·
OC[C@H]1OC(O)(CN2CCOCC2)[C@H](O)[C@@H]1O (some centres not stated)	-1	·	·	·	-9	·
C/C(=N\Nc1ccc([N+](=O)[O-])cc1)c1ccc(C#N)cc1	-5	19%	59%	-18	10	6%
O=C1CCCN1CCC(=O)N1CCCC(CO)(Cc2ccccc2)C1 (configuration not stated)	55*	?	24%	41	74*	26%
Nc1cc(N)nc(SCC(=O)N2CCc3ccccc32)n1	30*	?	·	113	58*	7%
CCn1ccc(C(=O)Nc2ccccc2Cl)n1	41*	15%	-18%	-17	63*	-7%
C=CCN(c1ccc(C(=O)OC)cc1)S(=O)(=O)c1ccccc1	33*	29%	36%	-18	92*	17%
CCc1nnc(NS(=O)(=O)c2ccc(NC(=O)/C=C/c3ccc(OC)cc3OC)cc2)s1	-5	?	6%	-23	21	11%
CCOC(=O)C1(CCCc2ccccc2)CCN(C(=O)CN2CCOC2=O)CC1	8	15µM*	11%	-23	9	4%
COc1ccc(-c2csc(NC(=O)CS(=O)(=O)c3ccccc3)n2)cc1OC	·	·	·	-38	·	·
Cc1ccc(NC(=O)Nc2ccccc2)nc1	·	·	·	33	·	-22%
CCOc1ccccc1C(=O)NCC(c1cccs1)S(=O)(=O)c1ccc(F)c(C)c1 (configuration not stated)	·	·	·	-18	·	·
COc1cc(C2C3=C(COC3=O)Oc3cc4c(cc32)OCO4)cc(OC)c1OC(C)=O (configuration not stated)	·	·	·	-69*	·	4%
COc1ccc(CCNC2CC(=O)N(CCc3ccccc3)C2=O)cc1 (configuration not stated)	3	·	9%	0	15	-2%
Fc1ccc2c(c1)-c1nc(-c3ccccc3)cc(-c3ccccc3)c1CO2	·	·	·	-19	·	·
COc1ccc(NC(=O)C2CCN(S(=O)(=O)c3cccc4cccnc34)CC2)cc1OC	1	6.6µM*	-7%	37	18	5%
CC/C(=N\NC(=O)c1cc(C2CC2)[nH]n1)c1ccccc1	15*	41%	68%	-27	69*	7%
SMILES	Cycloheximide cs	Pf growth 96h	Pf growth 48h	HCMV inh	Shiga toxin inh	HCV inhibitor
CCOC(=O)c1ccn(CSc2c(F)c(F)cc(F)c2F)n1	·	?	?	0	·	-12%
CCCc1cc(=O)[nH]c2nnc(SCC(=O)Nc3ccc(OC)cc3)n12	·	·	·	-27	·	·
CCCCN(C)C(=O)CN1C(=O)c2cccnc2Oc2ccc(Cl)cc21	·	·	·	0	·	·
CCC1(CC)NC(=O)N(CC(=O)N2N=C(c3ccc(Cl)cc3)CC2c2ccco2)C1=O (configuration not stated)	-2	?	?	90	-6	5%
CC(C)(C)OC(=O)N1Cc2ccccc2C[C@H]1C(=O)NCC(=O)Nc1ccc2c(c1)OCCO2	52*	49%	74%	-68*	114*	1%
Cc1ccc(NC(=O)c2scc3c2CCCC3)cc1	54*	?	376%	21	73*	5%
COc1ccc(OC)c(NC(=O)CCCc2nnc3n(C(C)C)c(=O)c4sccc4n23)c1	·	·	·	35	·	·
O=C(NNC(=O)c1cccc2ccccc12)c1cccc(Cl)c1	·	·	·	-34	·	-15%

Screening results as filed in PubChem BioAssay.
